From ChEMBL document CHEMBL1961873, “Compounds: GSK PKIS; Assays: Nanosyn kinase panel” (2012) come the findings set out here.

Each structure is given as a SMILES string.

Broadly, the inhibition is the share of the control response that was lost under treatment. A low value points to a response near the control.

Chain of Platelet-derived growth factor receptor alpha (Homo sapiens), P16234 [D842V] (P16234 whole entry D842V): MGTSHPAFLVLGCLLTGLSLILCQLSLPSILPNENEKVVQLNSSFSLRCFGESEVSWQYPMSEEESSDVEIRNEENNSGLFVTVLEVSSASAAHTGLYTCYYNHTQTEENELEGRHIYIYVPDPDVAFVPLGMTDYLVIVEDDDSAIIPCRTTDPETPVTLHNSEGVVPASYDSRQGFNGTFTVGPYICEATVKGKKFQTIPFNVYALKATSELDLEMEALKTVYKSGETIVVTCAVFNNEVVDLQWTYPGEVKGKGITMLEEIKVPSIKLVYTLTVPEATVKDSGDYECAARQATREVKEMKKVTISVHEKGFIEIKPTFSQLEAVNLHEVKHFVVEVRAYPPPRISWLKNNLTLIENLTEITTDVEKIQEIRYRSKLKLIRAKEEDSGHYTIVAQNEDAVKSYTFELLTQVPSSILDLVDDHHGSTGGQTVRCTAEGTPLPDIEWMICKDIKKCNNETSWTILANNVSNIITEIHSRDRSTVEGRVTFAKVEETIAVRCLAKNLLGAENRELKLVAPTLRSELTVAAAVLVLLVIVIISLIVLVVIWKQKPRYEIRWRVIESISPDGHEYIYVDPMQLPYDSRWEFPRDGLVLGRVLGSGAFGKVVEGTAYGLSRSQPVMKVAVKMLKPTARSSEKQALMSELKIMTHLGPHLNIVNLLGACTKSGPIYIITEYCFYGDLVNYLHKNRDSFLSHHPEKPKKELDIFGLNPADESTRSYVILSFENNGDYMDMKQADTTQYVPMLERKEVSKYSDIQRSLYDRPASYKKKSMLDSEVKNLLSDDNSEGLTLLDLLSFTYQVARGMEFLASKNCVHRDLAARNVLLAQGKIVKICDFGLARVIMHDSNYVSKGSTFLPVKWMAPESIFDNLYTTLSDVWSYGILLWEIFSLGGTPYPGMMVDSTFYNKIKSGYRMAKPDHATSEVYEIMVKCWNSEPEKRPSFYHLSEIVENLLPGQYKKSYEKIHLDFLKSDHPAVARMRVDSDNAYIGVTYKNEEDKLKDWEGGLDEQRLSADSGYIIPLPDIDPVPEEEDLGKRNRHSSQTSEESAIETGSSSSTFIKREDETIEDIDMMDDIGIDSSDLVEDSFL

The subject of this assay is Platelet-derived growth factor receptor alpha (Homo sapiens), P16234 [D842V]. Conditions: at 1 µM.
For the compound `c1ccc(-c2n[nH]cc2-c2ccnc(-c3ccc(OCCN4CCOCC4)cc3)c2)nc1`, the inhibition turned out to be 71%.

`Cc1ccc(NC(=O)c2ccoc2)cc1-c1ccc(C(=O)NCC2CC2)cc1` gave an inhibition of 0.74%.

Regarding `CCS(=O)(=O)c1ccc(OC)c(Nc2ncc(-c3cccc(-c4ccccc4F)c3)o2)c1`, the inhibition is 32.1%.

`Clc1ccc(CNc2nccc(-c3cnn4ncccc34)n2)cc1` displayed an inhibition of 4.84%.

Consider `COc1ccc2cc(-c3c(-c4ccncc4)nc(-c4ccc(S(C)(=O)=O)cc4C)n3C)ccc2c1`, for which the inhibition worked out at 12.3%.

Compound `CNC(=O)c1cncc(/C=C/c2c(C)cccc2C)c1` had an inhibition of 4.23%.

The compound `CS(=O)(=O)CCNCc1cc(-c2cc3c(Nc4ccc(OCc5cccc(F)c5)c(Cl)c4)ncnc3s2)cs1` yielded an inhibition of 4.9%.

`CCS(=O)(=O)c1ccc(OC)c(Nc2ncc(-c3ccccc3Cl)o2)c1` came in with an inhibition of 4.35%.

Take `Fc1ccc(-c2ncn(CCCN3CCOCC3)c2-c2ccncc2)cc1`: the inhibition worked out at 1.54%.

In the case of `COc1cccc(/C=N/Nc2ncnc3c2cnn3-c2cccc(OC)c2)c1`, the inhibition came out at 7.96%.

Consider `CN(C)CCOc1ccc(-c2cc(-c3ccc4c(c3)CCC4=NO)c(-c3ccncc3)o2)cc1`, for which the inhibition was 2.8%.

For the compound `NS(=O)(=O)c1ccc(Nc2cc(-c3ccc(O)c(F)c3)n[nH]2)cc1`, the inhibition is 39.5%.

`NC(=O)c1cc(-c2ccc(F)cc2)cc(-c2ccncc2)c1N` registered an inhibition of 12.2%.

As for `COc1cc2ncn(-c3cc(OCCc4ccccc4)c(C(N)=O)s3)c2cc1OC`, the inhibition stood at 44.9%.

Regarding `O=C(Nc1n[nH]c2cc(-c3cc(F)ccc3F)ccc12)C1CC1`, the inhibition came out at 7.89%.

The compound `COc1ccc2ncn(-c3cc(O[C@H](C)c4ccccc4Cl)c(C(N)=O)s3)c2c1` came in with an inhibition of 11.8%.

Turning to `CN(C)CCCNc1nccc(-c2c(-c3ccc(F)cc3)nn3cc(C(F)(F)F)ccc23)n1`, the inhibition worked out at 4.77%.

Compound `O=C(Nc1n[nH]c2nc(-c3ccco3)ccc12)C1CC1` came in with an inhibition of 6.18%.
